Data taken from PubChem BioAssay (NCI).
Compounds without any hit were thinned out: in the full panel of roughly 83,000, 20% have a hit.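 Assay: single dose, 48 h. Readout: percent growth (0 = no net growth; negative = cell death). Active: <10.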 A number with no mark means an inactive call. Calls of active or inactive are those of the source.

System: MDA-MB-468 breast
Assay: NCI-60 one-dose screen, 48 h (100 = growth as untreated, 0 = no growth, -100 = all killed)
Details: 10 µM unless noted

SMILES | growth
O=C1NN(c2ccccc2)C(c2ccc(Cl)cc2)N2CCC[C@H]12 (stereo not given in full) | 98.7%
N=C(N)c1ccc(-c2ccc(-c3cc(Cl)cc(Cl)c3)s2)nc1 | 15.7%
CC(=O)c1ccc(Nc2nc(SCC(C)C)nc(-c3ccc(F)cc3)c2C#N)cc1 | 118%
O=[N+]([O-])c1cc(C(F)(F)F)ccc1Sc1ccc(C(F)(F)F)cc1[N+](=O)[O-] | -4.58% (active)
N#Cc1nc(-c2ccc(F)cc2)oc1S(=O)(=O)N1CCN(c2ccc(F)cc2)CC1 | 86.9%
O=C(COc1ccc(/C=C2\C(=O)Nc3cc(Cl)ccc32)cc1)Nc1ccc(Cl)cc1 | 86.8%
CCCSC1=NC2C(N(CC)C(=O)N2CC)N1/N=C/C=C/c1ccccc1[N+](=O)[O-] (stereo not given) | 29.9%
O=C1NCC(Nc2ccc(Br)cc2Cl)C(=O)N1 (stereo not given) | 124%
CC(=O)n1c(/C(C#N)=C/c2ccc(N(C)C)cc2)cc2ccccc21 | 14.2%
Cc1[nH]c(-c2nc3ccccc3[nH]2)c(C)c1C(=O)NNc1ccc(Cl)cc1 | 84.8%
COc1ccc2oc(=O)cc(C3c4ccc([nH]4)C(c4cc(=O)oc5ccc(OC)cc45)c4ccc([nH]4)C(c4cc(=O)oc5ccc(OC)cc45)c4ccc([nH]4)C(c4cc(=O)oc5ccc(OC)cc45)c4ccc3[nH]4)c2c1 (stereo not given) | -38.6% (active)
Cc1cnc(SCc2ccc(Cl)cc2Cl)nc1Nc1ccc(Cl)c(Cl)c1 | 101%
O=C(CSc1nc2ccc([N+](=O)[O-])cc2[nH]1)Nc1ccc([N+](=O)[O-])cc1 | -12.4% (active)
Cc1cn(-c2cc(NC(=O)c3ccc(C)c(Nc4nccc(-c5cnccn5)n4)c3)cc(C(F)(F)F)c2)cn1 | 103%
C=C(C)C1CCC(=C)C2CCC3(C)OC12/C=C(/COC(C)=O)CCC3O (stereo not given) | 115%
FC(F)(F)c1[nH]ncc1-c1nc2ccc3n[nH]c(C#Cc4cccnc4)c3c2c2c1CCCC2 | 73.9%
Fc1ccccc1/C=C(/C1=NCCN1)n1cnc2ccccc21 | 98.1%
Cc1cccc2c(=O)c3c(sc12)c(NCc1ccccc1)nc1ccccc13 | -12.7% (active)
c1ccc(-c2cccc(-c3ccccn3)n2)nc1 | -15.6% (active)
O=C1c2ccccc2C(=O)N1c1ccccc1 | 108%

SMILES | growth
CS(=O)(=O)Nc1cc(-c2ccc3ncc(C#N)c(NCc4cccc(F)c4)c3c2)cnc1Cl | -37.9% (active)
O=C1CCC(N2C(=O)c3cccc(NCCCC4CCN(CCNC(=O)c5cc6c(o5)C(=O)c5ccccc5C6=O)CC4)c3C2=O)C(=O)N1 (stereo not given) | -73.9% (active)
O=C(CBr)OCc1ccc([N+](=O)[O-])o1 | 109%
Cc1ccc(-c2csc(N(C(=O)N3CCN(c4cc5c(cc4F)c(=O)c(C(=O)O)cn5C4CC4)CC3)c3ccccc3)n2)cc1 | -6.73% (active)
C=C(C)[C@@H]1CC[C@]2(C(=O)N3CCN(CC)CC3)CC[C@]3(C)[C@H](CC[C@@H]4[C@@](C)(CCC(=O)N5CCN(CC)CC5)[C@H](C(=C)C)CC[C@]43C)[C@@H]12 | 43.4%
CN(C)CCCC(C#N)c1ccccc1 (stereo not given) | 108%
COc1ccc(NC(=O)C2CC3C=CC2C3)c([N+](=O)[O-])c1 (stereo not given) | 93.1%
COc1ccccc1N1C(=O)/C(=C/C2=Cc3ccccc3OC2)SC1=S | 95%
Clc1ccc(/C=C/c2cc(N3CCOCC3)c3cc(Cl)c(Cl)cc3n2)cc1 | 91.2%
Cc1c(Cl)cccc1NC(=S)NC(=O)c1ccccc1 | 33.9%
C=CC(=O)Nc1cccc(Nc2nc(SC)nc(-c3cccc([N+](=O)[O-])c3)c2C#N)c1 | 55.9%
O=C(CC1(O)C(=O)Nc2c(Cl)ccc(Cl)c21)c1ccc(Cl)cc1Cl (stereo not given) | 103%
CC1(C)CC[C@]2(C(=O)OC(=O)[C@]34CCC(C)(C)C[C@@H]3C3=CC[C@@H]5[C@@]6(C)CCC(=O)C(C)(C)[C@@H]6CC[C@@]5(C)[C@]3(C)CC4)CC[C@]3(C)C(=CC[C@@H]4[C@@]5(C)CCC(=O)C(C)(C)[C@@H]5CC[C@]43C)[C@H]2C1 | 61.5% [100 µM]
O=S(=O)(NCCNc1nccc(-c2c(-c3cccc(O)c3)nc3occn23)n1)c1ccc(C(F)(F)F)cc1 | 89%
Clc1nccc2c(-c3csc(-c4c[nH]c5ccccc45)n3)c[nH]c12 | 29.2%
NS(=O)(=O)c1ccc(CN=C2NC(=O)S/C2=C\c2ccc(Br)cc2)cc1 | 97.1%
COc1ccc(C2CC(c3cc(OC)c(OC)c(OC)c3)=NN2c2ccc(S(N)(=O)=O)cc2)cc1 (stereo not given) | 71%
Cc1cc(C)c(N2C(=O)CC(Nc3ccc(Cl)cc3Cl)C2=O)c(C)c1 (stereo not given) | 96.1%
CC1(C)OC(=O)C(=Cc2ccccc2Br)C(=O)O1 | 98.2%
Cc1cc2c(-c3nc4ccccc4n3C)c(O)c(O)cc2c(O)c1-c1c(C)cc2c(-c3nc4ccccc4n3C)c(O)c(O)cc2c1O | 35.7%
